# Gal4-VP16 FLuc = inhibits Gal4-VP16 luciferase reporter, ROR gamma counter-screen | Drosophila S2 Gal4-VP16 UAS-luciferase, luminescence, 20 h | actives 3.5% (n = 310,000) | Potency, µM (top dose mostly 53.6 µM), for the others: top-dose activity, negative = inhibition, hits mostly inhibitors;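 further: Gal4-VP16 expression switched on by copper sulfate through the metallothionein promoter; nearly all actives have a fitted effect of over 50% in size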
# RORg inh = blocks mouse ROR gamma transcriptional activity | P51450 | Drosophila S2 Gal4-RORgamma UAS-luciferase reporter, 20 h | Potency, µM (top dose mostly 53.6 µM), without a hit: at the highest dose activity change, negative = inhibition, usual class: inhibitors | actives 5.4% (n = 310,000) | AID 2551; further: nearly all actives have a fitted effect of over 60% in size
# Target sequence (P51450 whole entry, looked up, the tested form may be a part): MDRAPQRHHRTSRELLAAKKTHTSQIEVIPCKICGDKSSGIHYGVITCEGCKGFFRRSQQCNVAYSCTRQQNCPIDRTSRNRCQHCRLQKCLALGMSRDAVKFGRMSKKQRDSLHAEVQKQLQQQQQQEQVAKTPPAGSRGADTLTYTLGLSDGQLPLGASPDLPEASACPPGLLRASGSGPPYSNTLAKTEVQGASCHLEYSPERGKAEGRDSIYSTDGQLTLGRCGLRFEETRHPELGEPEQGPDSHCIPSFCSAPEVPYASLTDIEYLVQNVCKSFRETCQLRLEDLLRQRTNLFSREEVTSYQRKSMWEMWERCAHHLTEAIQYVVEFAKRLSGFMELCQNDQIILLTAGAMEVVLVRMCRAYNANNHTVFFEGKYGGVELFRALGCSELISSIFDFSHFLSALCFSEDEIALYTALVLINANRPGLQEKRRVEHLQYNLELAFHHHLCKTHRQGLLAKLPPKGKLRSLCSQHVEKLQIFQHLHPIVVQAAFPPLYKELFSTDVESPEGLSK
#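 Drosophila Schneider cells stably carrying a metallothionein-driven Gal4 DBD–ROR gamma fusion and a UAS-Photinus luciferase reporter were exposed to compound for 1 hr, then induced with copper sulfate (700 uM final) for 20 hr at ambient temperature before luminescence reading.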
# KinaseGlo FLuc = counter-screen: inhibitors of Kinase-Glo firefly luciferase. actives 0.28% (n = 200,000). Q27757. Kinase-Glo luciferase, ATP luminescence, 8 min. Potency, µM (series often up to 38.3 µM), inactives show at the highest dose activity change, negative = inhibition, hits mostly inhibitors; further: nearly all actives have a fitted effect of over 60% in size
#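 Inhibition of Kinase-Glo luciferase light generation was assessed at 10 uM ATP in pH 7.2 imidazole buffer, with luminescence measured after eight minutes at ambient temperature.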
# Starred values were filed as active, the others as inactive; ? = inconclusive; . = no result shown; [ ] = dose if it differs, or a comment. A selection: hits, their analogues and other compounds. The true share with any hit is near 6.4%. The call rests on the fitted dose curve; in most records, active means well fitted curve in the direction sought with a large enough effect; inconclusive means small, poorly fitted or top-dose-only effect, or another doubt; inactive means no such curve, though single readings can be large; an effect the other way counts as inactive or inconclusive. On the % scale 0 is the no-effect control and ±100 the full control effect; potency means the concentration at half of the fitted maximal effect.
SMILES,Gal4-VP16 FLuc,RORg inh,KinaseGlo FLuc
CC(C)=CCC/C(C)=C/CO/N=C1/C[C@@H](O)[C@@H](O)[C@@H]2[C@@H]3C(=O)N(Cc4ccc5c(c4)OCO5)C(=O)[C@H]3CC[C@@H]12,-9%[10 µM],-1%[10 µM],.
Cc1ccc(C(=O)OC[C@H]2O[C@H](Cl)C[C@@H]2OC(=O)c2ccc(C)cc2)cc1,-11%,22%,3%
CCCCC(=O)NC(=S)Nc1cc([N+](=O)[O-])ccc1OC,-25%,10µM*,0%
Cc1ccc2nc(/C(C#N)=C/c3ccc(-c4ccccc4C(=O)O)o3)[nH]c2c1,-5%,-22%,.
CC(C)CC(=O)Nc1c2c(nn1-c1cccc(Cl)c1)CS(=O)C2 (stereo not drawn),0%,10%,.
CC(C)(C)c1cc(/C=C(\C#N)C(N)=S)cc(C(C)(C)C)c1O,.,.,-7%
CC(C1CCCC(=O)C1)[N+](=O)[O-] (stereo not drawn),1%,16%,-2%
COC(=O)c1ccc(CNC(=O)C2CCC(=O)N(CCN3CCOCC3)C2)cc1 (stereo not drawn),5%,-11%,.
COc1ccc(NC(=S)NC23CC4CC(CC(C4)C2)C3)cc1OC,3.5µM*,1.3µM*,.
COc1cccc(C(=O)Nc2cc(-c3cn4cccnc4n3)ccc2C)c1,-9%,26%,1%
CC(C)NC(=O)[C@H]1C[C@@H]1[C@H](NC(=O)OCc1ccccc1)c1ccccc1,-5%,24%,0%
CC1=NN(C(=O)c2ccoc2C)C(O)(C(F)(F)F)C1 (stereo not drawn),10µM*,3.5µM*,.
COc1ccc(NC(=O)C(=O)Nc2cccc3cccnc23)c(OC)c1,2.5µM*,1.4µM*,.
CCN(CC)CCn1c(-c2ccccc2)nc2c(NC3CCCCC3)nc(C)nc21,-12%,-37%,-3%
N#CCSc1nnc(-c2sc3ccccc3c2Cl)o1,20%,?,-1%
CCCn1c(=S)[nH]c2cc(C(=O)N(CCO)Cc3ccccc3)ccc2c1=O,?,13µM*,.
CN(C)C(CNC(=O)Nc1cccc(Cl)c1)c1cccnc1 (stereo not drawn),4%,11%,1%
CN(C)c1nc(NCc2ccccc2)nc(N/N=C/c2ccc(Br)cc2)n1,13µM*,2.8µM*,-1%
COc1cccc(NC(=O)Nc2cccnc2)c1,-18%,16%,.
CCOC(=O)c1nn(-c2ccccc2)c(=O)c2c(N)scc12,4%,6%,-1%
CCn1c(=O)c(C(=O)NCc2ccc(Cl)cc2)c(O)c2ccccc21,6%,?,.
CCOc1ccc(CNC(=O)CCC(=O)n2ncc3ccc(Cl)cc32)cc1,-11%,17%,.
COCc1[nH]c(=S)c(C#N)cc1C(=O)OC,-21%,?,.
CCCCNC(=S)Nc1ccccc1Cc1ccccc1,-4%,-2%,3%
COc1cc(CCCN2C(=S)NC[C@@H]2Cc2ccccc2)cc(OC)c1OC,?,10µM*,.
SMILES,Gal4-VP16 FLuc,RORg inh,KinaseGlo FLuc
COc1ccc(/C(N)=N/OC(=O)c2c(-c3ccccc3Cl)noc2C)cc1OC,10µM*,-36%,.
Oc1ccc(CN2CCCc3ccccc32)c2cccnc12,13µM*,7.9µM*,-2%
Cc1cc(NCCCCO)n2c(nc3ccccc32)c1C#N,-6%,-9%,1%
CCn1cc(C(=O)O)c(=O)c2cc(F)c(N3CCN(C(=S)NC(=O)c4ccccc4)CC3)cc21,4%,-25%,.
COC(=O)c1sccc1NC(=S)Nc1ccccc1,?,16µM*,2%
CN(C)CCCCNC(=O)c1ccc(-n2c(=O)c(=O)[nH]c3ccccc32)cc1,.,.,0%
Nc1nnc(CSCc2ccc(Cl)cc2Cl)s1,3%,-45%,13%
CCN(CC)C(=O)CSc1nc2sc3c(c2c(=O)n1CCOC)CCC3,5%,1%[1.91 µM],.
Cc1sc(N)nc1-c1ccc2c(c1)OCCO2,1%,-12%,.
COc1ccc(CNC(=O)C(C)OC(=O)c2cccs2)cc1 (stereo not drawn),-8%,-18%,.
N#C/C(=C(/O)COC(=O)CCc1ccc(S(=O)(=O)N2CCOCC2)cc1)c1nc2ccccc2[nH]1,20µM*,8.9µM*,0%
CCOc1ccc(OCC)c(NS(=O)(=O)c2ccc3c(c2)n(C)c(=O)c(=O)n3C)c1,.,0.32µM*,-1%
O=C(CSc1nnc(CNc2ccc(Cl)cc2)o1)Nc1nc2ccccc2s1,?,14µM*,0%
O=C(N/N=C/c1ccccc1F)C(=O)N1CCCCCC1,-16%,-2%,.
CCCCn1c(SCc2ccc(C(=O)OC)o2)nc2cc(S(N)(=O)=O)ccc21,10µM*,-16%,-3%
CCCCCCCCOC(=O)C[N+](C)(C)C/C=C(/C)Cl,?,79%,-4%
Cc1c(/C=C/C(=O)c2cccs2)cnn1C,24%,25%,4%
CCOC(=O)C1=C(C)Nc2nnnn2C1c1c[nH]c2ccccc12 (stereo not drawn),22µM*,49%,5%
CCc1cc(-c2n[nH]c(=S)n2C(C)c2ccccc2)cs1 (stereo not drawn),-74%,-83%,0%
O=c1[nH]sc2ccccc12,3.5µM*,0.4µM*,0%
CCOc1ccccc1NC(=O)CNS(=O)(=O)c1ccc2nc(C)sc2c1,2%,2%,-2%
Cn1c(/C(C#N)=C/c2cccc(O)c2)nc2ccccc21,-10%,-11%,-18%
O=C(CNC(=S)N(Cc1ccccc1)Cc1cccnc1)NC1CCCCC1,0%,37%,0%
O=C(NC(=S)Nc1cccc2cccnc12)c1cccs1,-5%,-1%,0%
Cc1ccc(CCC(=O)Nc2ccc([N+](=O)[O-])cc2)o1,5%,23%,.
O=C(NCc1ccc(F)cc1)C1CCCN(c2cnccn2)C1 (stereo not drawn),0%,-12%,.
CCC(NC(=O)NNC(N)=S)(C(F)(F)F)C(F)(F)F,-15%,11µM*,.
Cc1cccnc1NC(=O)c1ccc(OCc2c(C)noc2C)cc1,28%,17%,.

# Screening results deposited in PubChem BioAssay by National Center for Advancing Translational Sciences (NCATS).
